# Source: PubChem (National Center for Advancing Translational Sciences (NCATS))
# Pf Dd2 growth = blocks in vitro growth of P. falciparum Dd2 | P. falciparum Dd2 growth, SYBR Green, 72 h | Potency, µM (doses to about 28.9 µM), usual class: inhibitors | 120,000 tested, 4.3% active | AID 1347417; active means well fitted inhibition curve with a large enough effect; further: nearly all actives have a fitted effect of over 65% in size
#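 Readout: SYBR Green fluorescence, 485 nm excitation, 535 nm emission, after ~16 h lysis at 37C. Before that, Dd2-infected red cells (2.5% hematocrit) grew 72 h with compound, 29 uM top final concentration.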
# Numbers stand for hits; - = inactive; ! = not active in a repeat; [ ] = remark or other dose. The sample as a whole holds a higher share of hits than the screen did.
SMILES,Pf Dd2 growth
CN(C)Cc1nnc(C2CCN(C(=O)Nc3cccc(C#N)c3)CC2)n1C,-
CCOc1ccccc1C(=O)N1CCC(N2C(=O)CCC2C(=O)NC(C)C)CC1 (stereo not drawn),-
COc1ccc(C2(C(=O)N3CCC(F)CC3)CCOCC2)cc1,-
CCOC(=O)c1c(C)sc(-c2c(-c3ccc4c(c3)OCCO4)[nH]c3c2c(=O)n(C)c(=O)n3C)c1O,8.9µM
Cc1ccc(-n2c(C3CCN(C(=O)c4cc(Cl)ccc4F)CC3)n[nH]c2=O)cc1,-
COc1ccc(-c2noc(-c3cccn3CC(=O)N3CCN(c4ccccc4F)CC3)n2)cc1F,2.5µM
Cc1nn2c(c1-c1ccccc1C(C)C)N(Cc1ccc3c(c1)CCO3)CCC2,7.08µM
COc1ccc(Nc2cnc3ccc(-c4ccc(OC)c(OC)c4)nn23)cc1OC,-
Cn1cc(CN2CCCC23CCN(c2ccnc4c(C(F)(F)F)cccc24)CC3)cn1,-
COc1cccc(C(=O)N2CCC3(C2)NC(=O)N(Cc2ccc(Cl)cc2)C3=O)c1 (stereo not drawn),-
c1ccc(-c2cc3c(cn2)CN(Cc2ccc4[nH]ccc4c2)CCN3)cc1,6.3µM
Cc1ccncc1C(=O)N1CCC2(CC1)c1[nH]c3ccccc3c1CCN2C,-
Cc1nc(NCCc2nc3ccccc3n2C)cc(C2CC(O)C2)n1 (stereo not drawn),-
CC(C)NC(=O)N[C@H]1C[C@H]2C(=O)NC[C@@H](CCC(=O)N3CCN(C)CC3)N2C1,-
Cn1cc(C(=O)NCCc2ccc(Cl)cc2)c(=O)c2cc(S(=O)(=O)N3CCCCC3)ccc21,-
CS(=O)(=O)N1C[C@H]2CCN(Cc3ccccc3F)C[C@H]21,-
COc1ccc(Cn2c(C(=O)O)c(CNC3CCCC3)c3ccc(C)cc32)cc1,-
CN(Cc1ccccc1CN1CCCC1)c1nccc(-c2ccccn2)n1,3.5µM
CCCCN1CCN(C(=O)c2cc(Cl)c(C)c(Cl)c2)CC1=O,-
CN1[C@@H](CCC(=O)NCc2cccs2)CNC(=O)[C@@H]2[C@H]1CCN2Cc1ncc[nH]1,-
CCCC1c2nccn2CCCN1C(=O)Cc1c(C)noc1C (stereo not drawn),-
C[C@@H]1C(=O)O[C@H]2[C@H]1CC[C@@]1(C)Cc3sc(NS(=O)(=O)c4ccc(F)cc4)nc3[C@@H](C)[C@H]21,-
COc1ccc(CN2Cc3cc(NC(=O)c4ccccc4F)ccc3OC(C)C2=O)c(OC)c1 (stereo not drawn),3.16µM
Cc1ccc(Cn2c(C3CCN(C(=O)c4ccccc4Cl)CC3)n[nH]c2=O)cc1,-
Cc1cc(C)c(NC(=O)Nc2csc3c2CCCC3)c(C)c1,-[5.79 µM]
SMILES,Pf Dd2 growth
Cn1c(Cn2cccn2)nnc1C1CC(NC(=O)c2cc(C#N)c[nH]2)C1 (stereo not drawn),-
COc1cccc(CC(=O)N2CCCC3(C2)NC(=O)N(Cc2ccc(C)cc2)C3=O)c1 (stereo not drawn),-
O=C(CSc1nc2c([nH]c3ccccc32)c(=O)n1-c1ccccc1)Nc1ccccc1C(F)(F)F,-
O=S(=O)(NCc1ccccc1)NCc1noc(C2CCCO2)n1 (stereo not drawn),-
C=CCNC(=O)c1cn2c(n1)CN(C(=O)OC)CC2,-
Cc1nn(-c2ccc(F)cc2)c(C)c1[C@@H]1C=C[C@@H](NS(=O)(=O)c2cccs2)C1,-
O=C(c1ccc(CN2C(=O)NC3(CCS(=O)(=O)CC3)C2=O)cc1)N1CCCCC1,-
O=c1n(CC2CC2)nc2n1CCN(S(=O)(=O)c1ccc(Cl)s1)CC2,-
CNC(=O)c1noc([C@@H]2CC(F)(F)CN2C(=O)c2cccc(C)c2)n1,-
COC(=O)N1CCc2nc(-c3ccc(OC)cc3)nc(-c3ccccc3)c2C1,-
O=C(Nc1ccc2c(N3CCCC3)ncnc2c1)c1cccc(F)c1,2µM
O=C(c1ccsc1)N1CCCN(c2cc(-c3ccc(Cl)cc3)[nH]n2)CC1,-
O[C@@H]1C[C@@H](c2nc(-c3cccnc3)no2)N(Cc2cc3ccccc3o2)C1,-
Cc1ccc(NC(=O)C2CCCN(c3ncnc4onc(-c5ccc(F)cc5)c34)C2)c(Cl)c1 (stereo not drawn),-
C[C@@H]1C(=O)O[C@H]2[C@H]1CC[C@@]1(C)Cc3sc(NC(=O)c4c(Cl)cccc4Cl)nc3[C@@H](C)[C@H]21,-
C[C@H]1[C@@H]2[C@H]3OC(=O)[C@@H](C)[C@@H]3CC[C@@]2(C)CC[C@@H]1NC(=O)CC(C)(C)C,1.3µM
CCNC(=O)Cc1ccc(N(Cc2ccc(C)cc2)C(=O)c2ccco2)cc1,-
CCOC(=O)c1ccc(NC(=O)c2cnn(-c3ccc(C)cc3C)c2C2CCN(C(=O)OC(C)(C)C)CC2)cc1,13µM
C[S+](=O)([O-])c1ccc(-c2nccc3c(=O)cc(-c4ccncc4)oc23)cc1,-
COC(=O)c1c(NC(=O)c2ccc(C(C)(C)C)cc2)sc2c1CCC(C)C2 (stereo not drawn),-
O=C(NCc1cccs1)c1ccc(CSc2nc3ccncc3n2Cc2cccc(F)c2)cc1,8.9µM
Cc1ccc2c(c1)N1C(=O)OC[C@@H]1CCNC2,-
CN(Cc1ccccc1)C(=O)C[C@@H]1CCNC[C@@H]1Cc1cc(CSc2ccccc2)on1,10µM
CCC(=O)N1CCCCCCn2c(nnc2-c2ccc(F)cc2)CC1,-
COCCCNc1ncnc2onc(-c3ccc(F)cc3)c12,-
SMILES,Pf Dd2 growth
Cc1cccc(OCC(=O)N2CCC3(CC2)NC(=O)N(c2ccc(F)cc2)N3)c1,-
CC(C)(C)OC(=O)N1CCC(c2c(C(=O)NCCN3CCC(Cc4ccccc4)CC3)cnn2-c2ccc(F)cc2)CC1,1.6µM
CC(C)CC(=O)N1C[C@@H](Oc2ccccc2)C[C@H]1C(=O)N1CCCC1,-
Cc1cc(C)c2c(N)c(C(=O)Nc3ccccc3C(F)(F)F)sc2n1,-
Cc1ccc2occ(CC(=O)N(Cc3ccc(N(C)C)cc3)C3CCS(=O)(=O)C3)c2c1 (stereo not drawn),-
O=C(Cc1ccc2c(c1)OCO2)N1CCNc2cnc(Nc3cccc(F)c3)nc2C1,-
CCOC(=O)c1cc(-c2ccccc2)n(CCC(=O)NCCc2ccc(OC)c(OC)c2)c1C,-
CSc1cccc(NC(=O)Cn2c(N3CCOCC3)nc(C)cc2=O)c1,-
COc1cccc(CNC(=O)c2cnc3cc(C)nn3c2)c1,-
O=C1CCN(C(=O)C2CCC2)CCCC(C(=O)N2CCN(c3ccccn3)CC2)CCN1 (stereo not drawn),-
Cc1ccccc1Nc1c(-c2ccc(Cl)s2)nc2cccc(C)n12,-
CCN1CCN(c2ccc(-c3nc(CCCc4ccccc4)no3)cn2)CC1,10µM
Cc1ccc(-n2nc3n(c2=O)CCN(C(=O)c2ccc(Cl)cc2)C3)cc1,-
Cn1ccc(CN2CCn3c(nn(-c4ccc(F)cc4F)c3=O)C2)c1,8.9µM
Cc1nc(N2CCC(C(=O)NCc3ccc4c(c3)OCO4)CC2)cc(C(F)(F)F)n1,-
CCOC(=O)C1=C(C)N=C2SC=C(CC(=O)NCCOC)N2C1c1cccc([N+](=O)[O-])c1 (stereo not drawn),-
Cc1nc(CCNc2nc(-c3ccccn3)nc3c2c(C)nn3C)no1,-
Cc1oc2c(c1C(=O)N1CCN(c3ccccc3)CC1)CN(Cc1ccc(F)cc1)CC2,11.2µM
Cn1c(=O)c2cc(C(=O)NCCCN3CCN(c4ccccc4F)CC3)sc2c2ccccc21,-[5.79 µM]
